Experimental data: PubChem BioAssay AID463218 (Sanford-Burnham Center for Chemical Genomics, 2010)
In all, about 4,400 compounds went through this assay and about 3,700 (84%) were called active.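 Rule for the calls: active = inhibition above about 39% in either of two replicate wells at 20 µM (limit read from the data); inactive = the rest.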 So high a share suggests a set chosen from earlier hits. These entries were drawn from the full list.

Experiment: tim23-1 mutant yeast growth inhibitors, confirmation, luminescence, single concentration (AID 463218);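 note: temperature-sensitive tim23-1 mutant grown at 25 °C; 0% = DMSO wells with yeast and 100% = medium wells without yeast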
Details: S. cerevisiae tim23-1 growth, BacTiter-Glo luminescence, 24 h; at 20 µM; stronger effect = higher value
With `COc1ccc(/C=C(\C#N)C(=O)ONC2=NCCCCC2)cc1` the inhibition was 81.6% (active).
With `Cc1nc2sc(C(=O)c3ccccc3)c(N)c2c2c1CCCC2` the inhibition was 54.4% (active).
With `O=C(NC(=S)Nc1cccc2c(O)cccc12)c1cccc(Br)c1` the inhibition was 23.2% (inactive).
For `Cc1nn(CC(=O)Nc2nc3ccccc3s2)c(C)c1[N+](=O)[O-]`, the inhibition was 54% (active).
For `Cc1oc2c(c1C(=O)N1CCOCC1)C(=O)c1ccccc1C2=O`, the inhibition was 59.5% (active).
For `CCCc1[nH]nc2c1C(c1ccc(Br)s1)C(C#N)=C(N)O2` (stereo not given), the inhibition was 73.6% (active).
With `COCCNC(=O)/C(C#N)=C/c1cccc(OCc2ccccc2)c1` the inhibition was 67% (active).
With `CCOc1ccc(C(c2c(C)[nH][nH]c2=O)c2c(C)[nH][nH]c2=O)cc1OCC` the inhibition was 41.6% (active).
In the case of `Cc1cc(C)c(S(=O)(=O)c2ccccc2)c(OC(=O)c2c(F)cccc2Cl)n1`, the inhibition is reported as 61.8% (active).
In the case of `Clc1ccc(Nc2nc(-c3cccs3)cs2)nc1`, the inhibition is reported as 68.5% (active).
For `Cc1cc2ncn(CCCCOc3ccccc3)c2cc1C`, the inhibition was 27.3% (inactive).
For `COc1cccc(-c2sc3ccc(OC)cc3c2-c2ccc(OCCN3CCCCC3)cc2)c1`, the inhibition was 23.4% (inactive).
In the case of `COc1ccc(CNC(=O)/C(C#N)=C/c2cccc(OC)c2OC)cc1`, the inhibition is reported as 76.6% (active).
For `O=c1nc2s/c(=C\c3ccco3)c(=O)n2nc1Cc1ccccc1`, the inhibition was -20.4% (inactive).
For `COc1ccc(C(=O)NC(=S)NC2CCCCC2)cc1`, the inhibition was 59.2% (active).
With `O=C(NCCc1ccc(F)cc1)c1ccc(S(=O)(=O)N2CCCCC2)cc1` the inhibition was 56% (active).
For `COc1ccc(C(=O)Nc2ccccc2C(=O)N/N=C/c2ccc(O)c(OC)c2)cc1`, the inhibition was 98.3% (active).
With `O=C(N/N=C/C=C/c1ccco1)c1cccs1` the inhibition was 68.9% (active).
With `Cc1ccc(C(=O)OC2=CC(=O)CC(C)(C)C2)cc1` the inhibition was 38% (active).
With `O=C(Oc1c(-c2ccco2)oc2ccccc2c1=O)c1cccnc1` the inhibition was 67.5% (active).
With `CCn1c2ccccc2c2cc(NC(=S)N3CCOCC3)ccc21` the inhibition was 31.6% (inactive).
In the case of `Oc1ccccc1-c1cc(-c2ccc(Cl)cc2)n[nH]1`, the inhibition is reported as -21.6% (inactive).
For `COc1ccc(CS(=O)/C(Cl)=C(/Cl)C(=O)Nc2ccc(OC)nc2)cc1` (stereo not given), the inhibition was -9.55% (inactive).
With `CC(=NCc1ccco1)C1=C(O)c2ccccc2C1=O` the inhibition was 50.4% (active).
With `CC(C)(C)c1ccc(Oc2ccc(N)cc2)cc1` the inhibition was 51.7% (active).
In the case of `CN(C(=O)CC(NC(=O)c1ccccc1)(c1ccccc1)c1ccccc1)c1ccccc1`, the inhibition is reported as 44.1% (active).
With `CSC(=S)N/N=C/c1c[nH]c2ccccc12` the inhibition was 52.5% (active).
In the case of `COc1ccc(S(=O)(=O)N2CCN(C(C)C(=O)Nc3ccc(C(C)C)cc3)CC2)cc1` (stereo not given), the inhibition is reported as 51.4% (active).
With `FC(F)(F)c1cccc(Nc2ncnc3ccccc23)c1` the inhibition was 29% (inactive).
In the case of `Cc1ccccc1OCC(=O)Nc1ccc(N2CCN(C(=O)C(C)C)CC2)c(Cl)c1`, the inhibition is reported as 76.3% (active).
With `Cc1[nH]n(C(N)=S)c(=O)c1N=Nc1ccc(Cl)cc1Cl` the inhibition was 70% (active).
In the case of `CCOC(=O)C1=C(C)N=c2s/c(=C\C(=O)OC)c(=O)n2C1c1ccc(OC)cc1` (stereo not given), the inhibition is reported as 55.2% (active).
With `CC(=NCc1ccc2c(c1)OCO2)C1=C(O)c2ccccc2C1=O` the inhibition was 67.6% (active).
In the case of `CC(=O)N1N=C(c2ccncc2)OC1(Cc1ccccc1)Cc1ccccc1`, the inhibition is reported as 49.8% (active).
With `CCOc1cc(NC(=O)c2ccccc2C(=O)O)c(OCC)cc1NC(=O)c1ccccc1F` the inhibition was 66.5% (active).
With `CN(C)/N=C/c1cn(-c2ccccc2)nc1-c1cccnc1` the inhibition was 43% (active).
In the case of `Cc1cc(Nc2ccc(Br)cc2)nc2ccccc12`, the inhibition is reported as 68.2% (active).
With `Clc1ccc(Nc2ccc3ccccc3n2)cc1` the inhibition was 43.8% (active).
In the case of `Cc1cccc(Oc2c([N+](=O)[O-])c(=O)n(C)c3ccccc23)c1`, the inhibition is reported as 59.6% (active).
For `COc1cccc(C2Nc3cccc4cccc(c34)N2)c1`, the inhibition was 77.5% (active).
With `O=C(CNC(=O)OCc1ccccc1)Oc1cc2oc(=O)cc(-c3ccccc3)c2cc1Cl` the inhibition was 31.1% (inactive).
With `O=C(N[C@H]1C/C=C\C(c2cccc(F)c2)N(Cc2ccccc2)C(=O)C1)OCC1c2ccccc2-c2ccccc21` (stereo not given in full) the inhibition was 40% (active).
For `O=C(Nc1nnc(SCc2c(Cl)cccc2Cl)s1)C1CCCO1` (stereo not given), the inhibition was 49.7% (active).
With `Cc1ccccc1C(=O)NC(=S)NC1CC1` the inhibition was 12.2% (inactive).
With `COc1ccc(NC(=O)/C(Cl)=C(/Cl)S(=O)Cc2ccc(C)cc2)cn1` (stereo not given) the inhibition was 27.6% (inactive).
For `Cc1cc(C)nc(S/C=C/C(=O)c2ccccc2)n1`, the inhibition was 87.6% (active).
For `CNC(=O)/C(C#N)=C/c1c(F)cccc1Cl`, the inhibition was 71.8% (active).
In the case of `O=C(Nc1nc(-c2ccco2)c(-c2ccco2)s1)c1ccco1`, the inhibition is reported as 77.3% (active).
With `COc1ccc(NC(=O)Nc2cccc3cccnc23)cc1` the inhibition was 42.3% (active).
For `Oc1ccc2ccccc2c1C=Nc1ccccc1`, the inhibition was 65.5% (active).
For `O=C(Cc1c(F)cccc1Cl)Nc1ncc([N+](=O)[O-])s1`, the inhibition was 71.3% (active).
With `COc1ccc(-c2nc3cc(C)ccn3c2NC2CCCCC2)cc1SC1CCCCC1` the inhibition was 48.6% (active).
In the case of `O=C(Nc1ccc2oc(-c3ccccc3F)nc2c1)c1ccco1`, the inhibition is reported as 82.7% (active).
In the case of `COc1cc(NC(=O)c2cccs2)ccc1NC(=O)c1ccccc1Cl`, the inhibition is reported as 42.2% (active).
For `Cc1cc(C(=O)N/N=C\C(Br)=C\c2ccccc2)c(C)o1`, the inhibition was 50.8% (active).
In the case of `COc1ccc(-c2cc(C3CCN(c4ncccc4[N+](=O)[O-])CC3)[nH]n2)cc1`, the inhibition is reported as 46% (active).
In the case of `COc1ccc2c(c1)C(NS(=O)(=O)OCC(Cl)(Cl)Cl)CCC2` (stereo not given), the inhibition is reported as 52.8% (active).
In the case of `CC1CCC2CCCCC2N1C(=O)c1cc([N+](=O)[O-])cc([N+](=O)[O-])c1` (stereo not given), the inhibition is reported as 42.8% (active).
With `COc1ccc2c(c1)C(=C(C#N)C#N)C(=O)N2CCc1ccccc1` the inhibition was -89.4% (inactive).
With `c1ccc(-c2nc(NCc3ccco3)c3ccccc3n2)cc1` the inhibition was 64.7% (active).
In the case of `O=C(NCc1ccc2c(c1)OCO2)c1c(O)nc2sccn2c1=O`, the inhibition is reported as 66.3% (active).
For `Cc1[nH][nH]c(=O)c1C(c1ccc(-c2ccc(Cl)cc2)o1)c1c(C)[nH][nH]c1=O`, the inhibition was 62.4% (active).
For `Cn1nc(C(F)(F)F)c2cc(NC(=O)OCC(C)(C)C)sc21`, the inhibition was 41.3% (active).
With `O=C1[C@@H](c2ccccc2)[C@@H](c2ccccc2)N1c1cccnc1` the inhibition was 71.3% (active).
For `COC(C/C=C/C(=O)[C@@H](C)OCc1ccccc1)OC`, the inhibition was 55.2% (active).
For `CCc1ccccc1NC(=O)CN(c1ccc(OC)cc1OC)S(=O)(=O)c1ccccc1[N+](=O)[O-]`, the inhibition was 32.9% (inactive).
With `O=C(Nc1ccccc1)c1nnsc1S(=O)(=O)c1ccc(Cl)cc1` the inhibition was 93% (active).
For `Cc1nn(Cc2ccc(Cl)c(Cl)c2)c(C)c1NC(=O)c1cc(C2CC2)on1`, the inhibition was 59.7% (active).
With `O=C(NC(Nc1nc2ccc([N+](=O)[O-])cc2s1)(C(F)(F)F)C(F)(F)F)c1ccccc1` the inhibition was 87.3% (active).
With `Cc1cccc(-c2nc(Nc3ccc(O)cc3)c3ccccc3n2)c1` the inhibition was -19.6% (inactive).
In the case of `Cc1cc(Nc2ccccc2)n(C(=O)c2ccc(N)cc2)n1`, the inhibition is reported as 55.7% (active).
In the case of `COc1cc(/C=C2/C(=O)ON=C2C)ccc1OCc1ccccc1F`, the inhibition is reported as 55.5% (active).
For `Cc1ccc(Nc2nc(-c3ccc(O)cc3O)cs2)nc1`, the inhibition was 70.4% (active).
For `Cc1ccc(-c2ccc(/C=N/NC(=O)CN3CCOCC3)o2)cc1[N+](=O)[O-]`, the inhibition was 76.8% (active).
For `CCc1ccc2c(c1)C1(NN=C(c3ccccc3)S1)C(=O)N2` (stereo not given), the inhibition was 53.2% (active).
With `COc1ccc(C(=O)Nc2ccccc2C(=O)N/N=C/c2ccccc2OC)cc1` the inhibition was 72% (active).
For `COc1ccc(/C(N)=N/OC(=O)CCCc2ccccc2)cc1`, the inhibition was 41.2% (active).
For `Cc1cccc(C)c1N1C(=O)CN(Cc2ccccc2)C1=S`, the inhibition was 44.8% (active).
With `Cc1ccc(Oc2nc(-c3ccccn3)nc3ccccc23)cc1` the inhibition was 46.1% (active).
With `CC(C)Cn1c(N)c(C(=O)NCc2cccs2)c2nc3ccccc3nc21` the inhibition was 46.1% (active).
In the case of `Cn1c(=O)c(C(=O)Nc2ncccn2)c(O)c2ccccc21`, the inhibition is reported as 53.4% (active).
In the case of `N/C(Cc1ccc([N+](=O)[O-])cc1)=N\OC(=O)COc1ccc2ccccc2c1`, the inhibition is reported as 72.3% (active).
With `Cc1ccc(C(=O)COc2cccc(NC(=O)c3ccco3)c2)cc1` the inhibition was 52.7% (active).
With `COC(=O)c1c(NC(=O)COc2ccc(Cl)cc2Cl)sc2c1CC(C)(C)NC2(C)C` the inhibition was 63.6% (active).
With `COc1ccc(Nc2nc(N)nc(CSC(=S)N3CCC(C)CC3)n2)cc1` the inhibition was 49.7% (active).
With `O=C1CSC(=S)N1c1ccc(Cl)c(Cl)c1` the inhibition was 76% (active).
With `Cc1ccc2nc(Nc3ccccc3)cc(C)c2c1` the inhibition was 43.1% (active).
For `COc1ccc(C(C[N+](=O)[O-])n2nc(C)cc2C)cc1` (stereo not given), the inhibition was 62% (active).
In the case of `Cc1cccc(NC(=S)Nc2ccc(Cl)c(Cl)c2)c1`, the inhibition is reported as 63.8% (active).
For `c1ccc(-c2nnc3n2NC(c2ccc4c(c2)OCO4)S3)cc1` (stereo not given), the inhibition was 43.8% (active).
In the case of `CC[C@]1(C(=O)OC)[C@H]2C(=O)N(Cc3ccccc3)C(=O)[C@H]2[C@H]2CN=C(SCc3ccc(Cl)cc3)N21`, the inhibition is reported as 31.4% (inactive).
In the case of `O=[N+]([O-])c1ccc2c(c1)Nc1nc3ccccc3nc1N2`, the inhibition is reported as 48.9% (active).
In the case of `O=Cc1cn(-c2ccccc2)nc1-c1ccccn1`, the inhibition is reported as 57.2% (active).
In the case of `CCc1ccc2oc(-c3ccc(N)cc3)nc2c1`, the inhibition is reported as 58.8% (active).
In the case of `CCC1=NN(C(=O)Cc2ccc([N+](=O)[O-])cc2)C(O)(c2ccc(Br)cc2)C1` (stereo not given), the inhibition is reported as 45.7% (active).
With `Cc1cccc(Nc2nc(-c3ccccc3)cs2)n1` the inhibition was 23.9% (inactive).
In the case of `N#C/C(=C\c1ccccc1C(F)(F)F)C(=O)Nc1ccccc1F`, the inhibition is reported as 71.7% (active).
In the case of `COc1ccc(C(=O)NCC(=O)N/N=C/c2ccc([N+](=O)[O-])o2)cc1OC`, the inhibition is reported as 75.6% (active).
For `CCCc1nc2c(c(=O)c3ccccc3n2C)c(=O)n1C1CCCCCC1`, the inhibition was 58.9% (active).
For `CCSC1=C(C#N)C(=O)n2c1cc1c2CCCC1`, the inhibition was 56.1% (active).
